The source of these data is PubChem BioAssay.

A short description of assay [1]: antimalarial activity against Dd2 strain (AID 2302;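 active means growth inhibition above 50% at the single 2 µM test dose, taken to imply half-maximal potency below 2 µM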;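 further: 0% = DMSO untreated growth and 100% = chloroquine plus artemisinin killed control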). Particulars: P. falciparum Dd2 in RBCs, LDH growth readout, 72 h; at 2 µM; active compounds read high.
Assay [2] in a line: HepG2 cytotoxicity, primary screen, cytotoxicity control for P. falciparum antimalarial project, cell-based, ATP luminescence (AID 2303;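 active means inhibition above 50%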;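 further: 0% = DMSO wells and 100% = digitonin-killed cells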). Particulars: HepG2 viability, 24-48 h, at 10 µM, active compounds read high.
Assay [3] concerns the target L-lactate dehydrogenase (Plasmodium falciparum (isolate CDC / Honduras)) (UniProt Q27743). The assay is described as follows: PfLDH activity inhibition – cell lysate, 3D7 strain, counter-screen for P. falciparum growth inhibition project (AID 2304).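 Further: 0% = vehicle and 100% = reference inhibitor.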 Particulars: P. falciparum 3D7 crude extract, LDH APAD/NBT absorbance; at 2 µM; active compounds read high. (In general: The purpose of a counterscreen is to sort out artefacts and off-target activity.)

Assay [4] is described as follows: inhibition of 3D7 malaria parasite growth – strain 3D7 (AID 2306).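 Further: 0% = DMSO wells and 100% = chloroquine plus artemisinin control wells.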 Particulars: P. falciparum 3D7 erythrocytic growth, LDH absorbance, 72 h; at 2 µM; active compounds read high.
In assay [5] the target is Calcium-dependent protein kinase 1 (Plasmodium falciparum (isolate 3D7)) (UniProt P62344). The assay is described as follows: PfCDPK1 kinase inhibitors, biochemical, TCAMS library (AID 1159585; cut-off not given, nearly all actives have IC50 up to about 0.98 µM;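 further: inhibitors leave more ATP so luminescence rises with inhibition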). Particulars: recombinant PfCDPK1, Kinase-Glo ATP depletion luminescence.
In assay [6] the target is Plasmodium falciparum protein kinase 6 (PK6, PF3D7_1337100) (UniProt Q8IDW1). The assay is described as follows: PfPK6 kinase inhibitors, biochemical, TCAMS library (AID 1159586). Particulars: recombinant PfPK6, Kinase-Glo ATP depletion luminescence. A general note: Kinase-Glo measures the ATP left after a reaction by luminescence.
The target in assay [7] is Protein kinase 7 (PK7), Plasmodium falciparum 3D7 (PF3D7_0213400) (UniProt Q7YTF7). Put plainly: inhibition of Plasmodium PK7 catalytic activity – biochemical, TCAMS antimalarial set, Kinase-Glo luminescence (AID 1159587). As to conditions: recombinant PfPK7, Kinase-Glo ATP depletion luminescence.
The target of assay [8] is Calcium-dependent protein kinase 4 (Plasmodium falciparum (isolate 3D7)) (UniProt Q8IBS5). The assay is described as follows: PfCDPK4 kinase inhibitors, biochemical, TCAMS library (AID 1159588; cut-off not given, nearly all actives have IC50 up to about 0.91 µM). Particulars: recombinant PfCDPK4, Kinase-Glo ATP depletion luminescence.

Unmarked numbers belong to inactive results. For part of these data: Results with a measured potency or affinity are listed apart. Calls of active or inactive are those of the source. Unless noted, how the calls were made is not given here.

Chain of Plasmodium falciparum protein kinase 6 (PK6, PF3D7_1337100) (Q8IDW1 1-305): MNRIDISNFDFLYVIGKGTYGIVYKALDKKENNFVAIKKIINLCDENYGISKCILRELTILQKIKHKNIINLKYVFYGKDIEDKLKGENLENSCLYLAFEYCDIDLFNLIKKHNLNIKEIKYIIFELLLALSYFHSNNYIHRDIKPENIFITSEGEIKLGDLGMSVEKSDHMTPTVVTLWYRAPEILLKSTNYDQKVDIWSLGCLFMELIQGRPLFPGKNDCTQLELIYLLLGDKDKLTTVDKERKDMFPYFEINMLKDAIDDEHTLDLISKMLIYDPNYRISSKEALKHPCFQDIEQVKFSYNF
Chain of Protein kinase 7 (PK7), Plasmodium falciparum 3D7 (PF3D7_0213400) (Q7YTF7 1-343): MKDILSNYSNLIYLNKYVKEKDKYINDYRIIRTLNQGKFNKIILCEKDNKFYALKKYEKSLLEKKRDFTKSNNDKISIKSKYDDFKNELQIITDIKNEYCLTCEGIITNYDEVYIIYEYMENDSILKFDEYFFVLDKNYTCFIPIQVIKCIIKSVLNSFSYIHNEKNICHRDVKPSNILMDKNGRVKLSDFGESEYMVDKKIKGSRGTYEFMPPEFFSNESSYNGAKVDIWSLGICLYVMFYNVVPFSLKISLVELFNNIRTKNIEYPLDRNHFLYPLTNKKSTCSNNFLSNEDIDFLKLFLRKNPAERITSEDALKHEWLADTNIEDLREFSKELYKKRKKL
Chain of L-lactate dehydrogenase (Plasmodium falciparum (isolate CDC / Honduras)) (Q27743 whole entry, looked up): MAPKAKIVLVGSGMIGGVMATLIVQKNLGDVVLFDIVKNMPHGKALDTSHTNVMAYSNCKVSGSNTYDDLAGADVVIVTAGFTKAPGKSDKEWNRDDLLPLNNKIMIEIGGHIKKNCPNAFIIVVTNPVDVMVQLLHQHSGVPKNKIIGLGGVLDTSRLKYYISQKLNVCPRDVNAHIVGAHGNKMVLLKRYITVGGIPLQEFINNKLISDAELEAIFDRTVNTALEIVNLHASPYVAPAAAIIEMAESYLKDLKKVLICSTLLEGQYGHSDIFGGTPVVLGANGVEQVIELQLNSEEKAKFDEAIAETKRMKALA
Chain of Calcium-dependent protein kinase 4 (Plasmodium falciparum (isolate 3D7)) (Q8IBS5 whole entry, looked up): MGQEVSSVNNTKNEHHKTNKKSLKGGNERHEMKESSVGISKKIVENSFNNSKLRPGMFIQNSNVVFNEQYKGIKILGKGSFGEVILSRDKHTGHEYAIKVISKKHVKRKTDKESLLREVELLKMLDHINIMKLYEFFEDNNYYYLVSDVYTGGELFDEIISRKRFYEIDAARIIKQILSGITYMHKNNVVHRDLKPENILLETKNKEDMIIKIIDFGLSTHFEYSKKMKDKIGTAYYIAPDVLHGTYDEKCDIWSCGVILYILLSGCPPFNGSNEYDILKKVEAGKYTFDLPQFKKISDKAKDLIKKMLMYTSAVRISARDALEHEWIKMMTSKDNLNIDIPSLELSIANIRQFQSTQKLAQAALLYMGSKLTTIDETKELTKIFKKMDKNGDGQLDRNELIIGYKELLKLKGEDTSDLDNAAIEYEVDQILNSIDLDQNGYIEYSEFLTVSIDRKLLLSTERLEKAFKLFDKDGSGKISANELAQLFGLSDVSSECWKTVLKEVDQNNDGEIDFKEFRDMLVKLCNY
Chain of Calcium-dependent protein kinase 1 (Plasmodium falciparum (isolate 3D7)) (P62344 whole entry, looked up): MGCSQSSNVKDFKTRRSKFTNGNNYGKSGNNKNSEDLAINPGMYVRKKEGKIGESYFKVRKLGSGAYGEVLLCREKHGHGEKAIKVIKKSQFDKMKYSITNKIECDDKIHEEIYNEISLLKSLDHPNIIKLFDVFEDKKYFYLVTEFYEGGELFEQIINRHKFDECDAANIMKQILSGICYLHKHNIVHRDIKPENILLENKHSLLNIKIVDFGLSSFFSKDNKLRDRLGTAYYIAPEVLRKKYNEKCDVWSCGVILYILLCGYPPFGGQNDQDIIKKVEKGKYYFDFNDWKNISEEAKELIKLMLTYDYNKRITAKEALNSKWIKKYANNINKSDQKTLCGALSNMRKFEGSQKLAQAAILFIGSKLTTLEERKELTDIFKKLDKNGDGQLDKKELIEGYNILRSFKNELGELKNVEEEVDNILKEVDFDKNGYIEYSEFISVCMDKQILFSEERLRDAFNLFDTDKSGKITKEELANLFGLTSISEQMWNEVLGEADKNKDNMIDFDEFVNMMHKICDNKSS

A word on the inhibition: it is the relative decrease from the control value, in per cent. Regarding `CCC(C)NC(=O)CN1CN(c2ccccc2)C2(CCN(C(=O)c3ccc(-c4ccccc4)cc3)CC2)C1=O` (stereo not drawn), the growth inhibition in assay [1] and in assay [4] was 100% (active) throughout. The inhibition in assay [2] is -1%; in assay [3] it was -2%. The outcome in assay [5], in assay [6], in assay [7] and in assay [8] was inactive.

`Cc1[nH]c(C)c(-c2ccc(-c3ccc4c(c3)OCO4)nc2)c(=O)c1Br`: the growth inhibition in assay [1] and in assay [4] was 96% (active) each time. In addition, the inhibition in assay [2] was -6%; in assay [3], -8%. Moreover, the result in assay [5], in assay [6], in assay [7] and in assay [8] was inactive.

As to `O=[N+]([O-])c1cccc(NC(=S)N2CCCN(Cc3ccc(Cl)cc3Cl)CC2)c1`, the growth inhibition in assay [1] was 50% (active); in assay [4], 94% (active). Moreover, the inhibition in assay [2] is 3%; in assay [3], 4%. Further, the result in assay [5], in assay [6], in assay [7] and in assay [8] was inactive.

As for `N#Cc1cccc(NC(=O)C2=C(CCc3ccc4c(c3)OCO4)NC(=O)NC2c2cccc(C#N)c2)c1` (stereo not drawn), the growth inhibition in assay [1] was 47%; in assay [4], 96% (active). Moreover, the inhibition is 3% in assay [2] and -1% in assay [3]. In addition, the outcome in assay [5], in assay [6], in assay [7] and in assay [8] was inactive.

As for `CCCCCCN1CCCN(Cc2ccc(C(=O)Nc3cccc(CC)c3)cc2)CC1`, the growth inhibition in assay [1] is 54% (active); in assay [4] it was 85% (active). Also, the results for the inhibition in assay [2] and in assay [3] were 31% and -3%, respectively. Moreover, the outcome in assay [5], in assay [6], in assay [7] and in assay [8] was inactive.

With `O=C(Nc1ccc(Cn2ncc(N3CCCNCC3)c(Cl)c2=O)cc1)Nc1cccc(Oc2ccccc2)c1`, the growth inhibition was 41% in assay [1] and 81% (active) in assay [4]. Also, the inhibition in assay [2] was 8%; in assay [3], -5%. Also, the outcome in assay [5], in assay [6], in assay [7] and in assay [8] was inactive.

Consider `COc1ccc(Oc2ccc(-c3c(C)[nH]c(C)cc3=O)cc2)cc1`, for which the results for the growth inhibition in assay [1] and in assay [4] were 88% (active) and 93% (active), respectively. For the same molecule, the inhibition was -12% in assay [2] and -3% in assay [3]. Besides, the outcome in assay [5], in assay [6], in assay [7] and in assay [8] was inactive.

In the case of `CC(C)N1CCC(N(Cc2ccc(-c3ccc(C(F)(F)F)cc3)cc2)C(=O)Cn2c(SCc3cccc(F)c3F)cc(=O)c3c2CCC3)CC1`, the growth inhibition in assay [1] is 42%; in assay [4], 88% (active). Further, the inhibition in assay [2] is 44%; in assay [3], -6%. The outcome in assay [5], in assay [6], in assay [7] and in assay [8] was inactive.

As for `N#Cc1ccc(CN2CCCN(Cc3cccc(NC(=O)c4cc5ccccc5s4)c3)CC2)cc1`, the growth inhibition in assay [1] was 36%; in assay [4], 97% (active). Moreover, the inhibition in assay [2] was 31%; in assay [3], 0%. The outcome in assay [5], in assay [6], in assay [7] and in assay [8] was inactive.

In the case of `CS(=O)(=O)CCNCc1cccc(-c2cc3nccc(Nc4ccc(Oc5ccccc5)cc4)c3cc2Cl)c1`, the figures for the growth inhibition in assay [1] and in assay [4] were 82% (active) and 100% (active), respectively. Besides, the inhibition is 2% in assay [2] and -3% in assay [3]. Further, the result in assay [5], in assay [6], in assay [7] and in assay [8] was inactive.

With `NCC1CCCN1Cc1ccc(-c2ccc(-c3nc4ccccc4[nH]3)s2)cc1` (stereo not drawn), the growth inhibition is 97% (active) in assay [1] and 98% (active) in assay [4]. Moreover, the inhibition in assay [2] is 17%; in assay [3], -6%. Moreover, the outcome in assay [5], in assay [6], in assay [7] and in assay [8] was inactive.

As for `c1ccc(-c2ccc3c(Nc4ccc5[nH]ccc5c4)ccnc3c2)nc1`, the growth inhibition was 78% (active) in assay [1] and 91% (active) in assay [4]. For the same molecule, the inhibition in assay [2] is 11%; in assay [3], -7%. The result in assay [5], in assay [6], in assay [7] and in assay [8] was inactive.

For `CC[C@H](C)CNC(=O)c1cncc(-c2ccc(CN3CCC(N4CCCC4)CC3)cc2)c1`, the figures for the growth inhibition in assay [1] and in assay [4] were 100% (active) and 101% (active), respectively. For the same molecule, the inhibition is -8% in assay [2] and 3% in assay [3]. For the same molecule, the result in assay [5], in assay [6], in assay [7] and in assay [8] was inactive.

In the case of `Cc1ccc(C)c(CC(=O)N2CCC(n3c(C)nc4ccc(F)cc43)CC2)c1`, the figures for the growth inhibition in assay [1] and in assay [4] were 99% (active) and 100% (active), respectively. Further, the inhibition in assay [2] was -2%; in assay [3], 1%. In addition, the outcome in assay [5], in assay [6], in assay [7] and in assay [8] was inactive.

For the molecule `CCCCCCN1CCC(NCc2cccc([N+](=O)[O-])c2)CC1`, the growth inhibition is 16% in assay [1] and 100% (active) in assay [4]. The inhibition in assay [2] was -2%; in assay [3], 0%. The outcome in assay [5], in assay [6], in assay [7] and in assay [8] was inactive.

For the molecule `O=C(Nc1ccc(S(=O)(=O)N2CCCCC2)cc1)c1cc(-c2ccccc2O)n[nH]1`, the growth inhibition is 81% (active) in assay [1] and 94% (active) in assay [4]. The inhibition in assay [2] is 13%; in assay [3] it was -2%. Also, the outcome in assay [5], in assay [6], in assay [7] and in assay [8] was inactive.

`CC(C)CCN1C(=O)C(NC(=O)Oc2ccccc2)C(=O)N(CC23CC4CC(CC(C4)C2)C3)c2ccccc21` (stereo not drawn): the results for the growth inhibition in assay [1] and in assay [4] were 4% and 95% (active), respectively. Moreover, the inhibition in assay [2] was 3%; in assay [3], 0%. The outcome in assay [5], in assay [6], in assay [7] and in assay [8] was inactive.

In the case of `COc1ccc(C(=O)CCc2ccc(O)cc2)cc1`, the growth inhibition was 90% (active) in assay [1] and 96% (active) in assay [4]. Besides, the inhibition was -2% in assay [2] and 4% in assay [3]. Further, the result in assay [5], in assay [6], in assay [7] and in assay [8] was inactive.

As to `CN1CCN(Cc2ccc(-c3ccc4c(Nc5ccc(Oc6ccccc6)cc5)ccnc4c3)o2)CC1`, the growth inhibition in assay [1] and in assay [4] was 99% (active) in each case. The inhibition in assay [2] is 23%; in assay [3], 0%. The outcome in assay [5], in assay [6], in assay [7] and in assay [8] was inactive.

As to `CC(C)OC(=O)c1ccccc1S(N)(=O)=O`, the figures for the growth inhibition in assay [1] and in assay [4] were -2% and 97% (active), respectively. The inhibition was -6% in assay [2] and 1% in assay [3]. In addition, the result in assay [5], in assay [6], in assay [7] and in assay [8] was inactive.

Turning to `Cc1cc(-c2nc3ccc(N4CCN(C)CC4)cc3[nH]2)nn1Cc1cc(Cl)ccc1OCC(C)C`, the figures for the growth inhibition in assay [1] and in assay [4] were 67% (active) and 99% (active), respectively. The inhibition in assay [2] was 41%; in assay [3] it was 1%. Further, the result in assay [5], in assay [6], in assay [7] and in assay [8] was inactive.
